Results on 35 compounds are retold here after PubChem BioAssay.

Active and inactive are the calls of the source.

A short description of the test: E. coli DRC41 culture turbidity changes, primary screen, E. coli filamentation inducer project, strain DRC41, OD650, 48 h (AID 1152).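 Further: E. coli MC1000 strain DRC41 lacking acrAB efflux pump and sulA.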 To be noted: E. coli DRC41 (acrAB sulA), higher = more signal, called active from +8 up or from −8 down.
In the case of `COc1ccc(C#Cc2ccc3c(c2)[C@]2(C(=O)N3)[C@H](C(=O)N3CCN(c4ncccn4)CC3)[C@H]3C(=O)O[C@H](c4ccccc4)[C@H](c4ccccc4)N3[C@@H]2c2ccc(O)cc2)cc1`, the z-score was -0.475 (inactive). `CCCC[C@H]1C[C@@H]1[C@@H]1N(P(=O)(c2ccccc2)c2ccccc2)[C@](CO)(c2ccccc2)CC12CC2`: the z-score was -2.52 (inactive).

As for `O=C(N1CCCCC1)[C@]1(CCS(=O)(=O)c2ccccc2)N=C(c2ccc(OCCCO)cc2)O[C@@H]1c1ccccc1`, the z-score was -0.725 (inactive). On to `OCCCc1cc[n+](Cc2cccc(OC(F)(F)F)c2)cc1`, for which the z-score was -0.123 (inactive). With `COc1ccc([Si](C)(C)[C@H]2[C@H](CC(=O)N3CCC[C@H]3CO)O[C@@]3(C(=O)N(Cc4cccc(N5CCC5=O)c4)c4ccccc43)[C@@H]2C)cc1`, the z-score was 0.689 (inactive).

For the compound `CCCNC(=O)[C@@]1(c2ccc([N+](=O)[O-])cc2)CC(=O)N(CC23CC4CC(CC(C4)C2)C3)[C@@H]1c1ccc(CO)cc1I`, the z-score is 0.0121 (inactive). To `CCCNC(=O)[C@@]1(C)c2ccccc2C(=O)N(Cc2cc(F)cc(C(F)(F)F)c2)[C@H]1c1ccc(CO)cc1` belongs 0.119 (inactive). On to `C=C[C@H](C)[C@H](OC(=O)Nc1ccc(OC)cc1)c1ccc(O)c2ccccc12`, for which the z-score is -0.222 (inactive). In the case of `O=c1cccc(-c2ccccc2)o1`, the z-score is -0.766 (inactive).

`CC1CC/C=C\[C@H]2OC34C=CCN(Cn5nnc6ccccc65)C(=O)[C@H]3N(CCCO)C(=O)[C@@H]4C2C(=O)O1` (stereo not given in full): the z-score is 1.29 (inactive). On to `COc1ccc(C#Cc2ccc3c(c2)[C@]2(C(=O)N3)[C@H](c3ccc(OCCO)cc3)N3[C@H](c4ccccc4)[C@H](c4ccccc4)OC(=O)[C@H]3[C@@H]2C(=O)Nc2nc3ccccc3s2)cc1`, for which the z-score was 1.84 (inactive). For the compound `C=C(C(=O)CC[C@H](OC(=O)c1cccnc1)c1ccccc1OCCO)C(C)C`, the z-score is -0.378 (inactive). `C=CC[C@@]1(C(=O)NCCN2CCOCC2)N=C(c2ccc(OCCCO)cc2)O[C@@H]1c1ccccc1CN=[N+]=[N-]`: the z-score was -0.121 (inactive). Take `C=CCOC(=O)[C@H]1[C@@H]2C(=O)O[C@@H](c3ccccc3)[C@@H](c3ccccc3)N2[C@@H](c2ccc(OCCOC(=O)[C@@H]3C[C@@H]4C(=O)NCC(=O)N4[C@@H]3c3ccc(O)cc3)cc2)[C@]12C(=O)Nc1ccc(I)cc12`: the z-score was -0.481 (inactive). Turning to `CCOC(=O)C[C@H]1[C@H](OC(=O)c2ccc(C(=O)c3ccccc3)cc2)[C@@H](NC(=O)c2ccc3ccccc3n2)c2cc(OCCCO)ccc2N1C(=O)c1ccc2ccccc2n1`, the z-score was 1.14 (inactive). `C=CCC(OC(C)=O)[C@@H]1[C@@H](N(Cc2ccc(-c3cccc(C(F)(F)F)c3)o2)C(=O)Cc2ccc(OC)cc2)c2cc(OCCCO)ccc2N1C(=O)Cc1ccc(OC)cc1` (stereo not given in full): the z-score is 1.12 (inactive). Next, `C=CCC(OC(C)=O)[C@@H]1[C@@H](N(Cc2ccc(-c3ccccc3)cc2)C(=O)c2ccc(C)cc2)c2cc(OCCCO)ccc2N1C(=O)Cc1ccc(OC)cc1` (stereo not given in full): 2.25 (inactive); `C=C(COC)C(=O)CC[C@@H](OC(=O)c1ccccc1-c1ccccc1C(=O)O)c1ccc(CO)o1`: -0.448 (inactive). Next, `CN(C)CCCC[C@@H]1NC(=O)[C@@H]2C[C@H](C(=O)NCCCCCN)[C@H](c3ccc(O)cc3)N2C1=O`: 0.195 (inactive). To `CN(C)CCCN1C(=O)[C@@]2(c3ccc([N+](=O)[O-])cc3)CC(=O)N(C3CCCCC3)[C@@H]2c2ccc(CO)cc21` belongs 0.493 (inactive); to `O=C1C2C=CC(C(O)c3cccc4ccccc34)N(n3cnnc3)C2C(=O)N1Cc1ccccc1` (stereo not given), -1.53 (inactive).

In the case of `COCCCNC(=O)[C@]1(Cc2ccccc2N=[N+]=[N-])N=C(c2ccc(OCCCO)cc2)O[C@@H]1c1ccccc1CN=[N+]=[N-]`, the z-score was 0.871 (inactive). As to `C=C(COC)C(=O)CC[C@H](OC(=O)c1cccnc1)c1ccccc1OCCO`, the z-score is 0.0928 (inactive). Turning to `CCOC(=O)N1C(c2ccc(OCCCO)cc2)=NC(C(=O)OC)N1C(=O)OCC` (stereo not given), the z-score is 1.28 (inactive). To `C=CCOC(=O)[C@H]1[C@@H]2C(=O)O[C@@H](c3ccccc3)[C@@H](c3ccccc3)N2[C@@H](c2ccc(OCCOC(=O)[C@H]3C[C@H]4C(=O)N[C@@H](CCCC[N+](C)(C)C)C(=O)N4[C@H]3c3ccc(O)cc3)cc2)[C@]12C(=O)Nc1ccccc12` belongs 0.0787 (inactive); to `CC(C)N1C(=O)c2ccccc2[C@](C)(C(=O)NCCCN(C)C)[C@@H]1c1ccc(CO)cc1`, 0.0259 (inactive); to `C=CCC(OC(C)=O)[C@@H]1[C@@H](N(Cc2ccc(-c3ccccc3)cc2)C(=O)c2ccc(C)cc2)c2cc(OCCCO)ccc2N1C(=O)c1ccc2ccccc2n1` (stereo not given in full), 2.95 (inactive). With `COC(=O)[C@@]1(Cc2ccc(F)cc2)[C@H]2c3cc(C(=O)N4CCCC4)n(Cc4ccc(Cl)c(C(F)(F)F)c4)c3C[C@H]2CN1C(=O)c1ccccc1`, the z-score is -1.31 (inactive). To `COCCCNC(=O)[C@@]1(Cc2ccccc2I)c2ccccc2C(=O)N(Cc2ccccc2)[C@H]1c1ccc(CO)cc1` belongs 0.263 (inactive); to `CC(=O)NCCCC[C@@H]1NC(=O)[C@@H]2C[C@H](C(=O)NCc3ccc(F)cc3)[C@H](c3ccc(O)cc3)N2C1=O`, 0.921 (inactive); to `CCOC(=O)C1=CC[C@@H](c2cccc(Cl)c2)N(S(=O)(=O)c2ccc(C)cc2)[C@H]1c1ccc(C#N)cc1`, -1.41 (inactive).

Turning to `CCCNC(=O)[C@@]1(C)c2ccccc2C(=O)N(Cc2cc(C(F)(F)F)cc(C(F)(F)F)c2)[C@H]1c1ccc(CO)cc1`, the z-score was -0.253 (inactive). Regarding `COC(=O)c1c2oc(c1C(=O)OC)C(=O)N[C@H](Cc1ccccc1)Cn1nncc1C1(CCCCC1)NC(=O)N[C@H](CO)CC2`, the z-score is 1.74 (inactive). To `CN(C)CCCC[C@@H]1NC(=O)[C@@H]2C[C@H](C(=O)NCc3ccc(F)cc3)[C@H](c3cccc(OCCO)c3)N2C1=O` belongs -0.179 (inactive). In the case of `COc1ccc([Si](C)(C)[C@@H]2[C@@H](CCn3cc([C@H](O)c4ccccc4)nn3)O[C@]3(C(=O)N(C)c4ccccc43)[C@H]2C)cc1`, the z-score is -0.702 (inactive).
